{"source": "ChEMBL document CHEMBL3988442", "about": "“University of Dundee, Small-Polar-MMV Screening Library” (2021)", "note": "Hit rate of the full screen: of about 69,000 compounds, about 950 (1.4%) showed an effect of 50% or more. The list comes from a sample in which strong results are over-represented; it also holds similar structures and randomly drawn compounds."}
{"system": "Mycobacterium tuberculosis", "test": "Cornell M. t heat shock assay; also: in the data most compounds retested in dose-response had high values", "type": "functional, organism-based", "design": "dose or concentration left out as unconfirmed", "units": {"Percent Effect": "%"}}
{"smiles": "CN1CCCCC1c1ncc2c(n1)CCN(CCCc1ccccc1)C2", "note": "(centres undefined)", "Percent Effect": 101.2}
{"smiles": "COc1cccc(CN2CCc3nc4ccsc4c(=O)n3CC2)c1.Cl", "Percent Effect": -5.651}
{"smiles": "Cc1cc2nc(C(C)C)cc(NCc3ccncc3)n2n1", "Percent Effect": 10.36}
{"smiles": "Cc1cnc(CNC(=O)[C@@]23CCO[C@@H]2CCN(C2CCCC2)C3)cn1.O=C(O)C(F)(F)F", "Percent Effect": 35.39}
{"smiles": "COc1ccc(CNC(Cn2cncn2)c2ccccc2)cc1C", "note": "(centres undefined)", "Percent Effect": 7.595}
{"smiles": "CN(Cc1ncc(C(C)(C)C)o1)CC1CCCN1c1cccnn1", "note": "(centres undefined)", "Percent Effect": 66}
{"smiles": "COc1ccccc1[C@@H]1CN(Cc2ccc3nsnc3c2)C[C@H]1C(=O)O", "Percent Effect": -17.79}
{"smiles": "CC(C)C(=O)Nc1ccc2c(c1)ncn2CC(=O)NCCN(C)C", "Percent Effect": -3.322}
{"smiles": "O=C(CN1C[C@H]2CC[C@@H]1CN(Cc1ccccn1)C2)Nc1ccccc1", "Percent Effect": 12.62}
{"smiles": "Cc1cnccc1CN1CC[C@@](C)(O)[C@H](Oc2cccc(F)c2)C1", "Percent Effect": -11.46}
{"smiles": "O=C(NCC1CC2(CO1)CN(Cc1cccs1)C2)C1CCC1.O=C(O)C(F)(F)F", "note": "(centres undefined)", "Percent Effect": -27.85}
{"smiles": "COCC1CC2(CCN(Cc3ccncc3)CC2)CN1C(C)C.O=C(O)C(F)(F)F.O=C(O)C(F)(F)F.O=C(O)C(F)(F)F", "note": "(centres undefined)", "Percent Effect": -9.126}
{"smiles": "O=C(NCc1cnc2n1CCN(CC1CC1)C2)C1CC1.O=C(O)C(F)(F)F", "Percent Effect": -32.01}
{"smiles": "COCCN1CCC(c2nc3ccc(-c4ccccc4)cn3n2)CC1.O=C(O)C(F)(F)F", "Percent Effect": -23.12}
{"smiles": "O=C(O)C(F)(F)F.O=C(c1cscn1)N1CC[C@@H]2[C@@H]1CCN2C1CCOC1", "note": "(some centres undefined)", "Percent Effect": 5.753}
{"smiles": "CCc1ccc(CN(CCN(C)C)Cc2ccc(C)s2)nc1", "Percent Effect": 88.98}
{"smiles": "Cc1nc(C2(O)CCCNCC2)sc1CCOc1ccccc1F.Cl", "note": "(centres undefined)", "Percent Effect": -4.166}
{"smiles": "NC1(c2nc(-c3ccccc3)cc(=O)[nH]2)CCCCC1", "Percent Effect": 0.6123}
{"smiles": "COCC(=O)NC(C)Cc1ccc(Br)cc1", "note": "(centres undefined)", "Percent Effect": 38.61}
{"smiles": "CCN(C(=O)C(C)S(=O)(=O)Cc1nc(C)no1)c1ccccc1", "note": "(centres undefined)", "Percent Effect": -1.269}
{"smiles": "c1cnn(CC2CN(Cc3nc(-c4ccsc4)no3)CCO2)c1", "note": "(centres undefined)", "Percent Effect": -8.346}
{"smiles": "CC(C)CN1CCN(C(=O)CCn2cccn2)CC1", "Percent Effect": 37.09}
{"smiles": "c1ccc(C2CCCN(c3cncc(-n4cccn4)n3)CC2)cc1", "note": "(centres undefined)", "Percent Effect": 6.437}
{"smiles": "CC(=O)N1CCCC1c1csc(Nc2cnccn2)n1", "note": "(centres undefined)", "Percent Effect": -5.066}
{"smiles": "COCC1CN(Cc2ccc3c(c2)OCO3)Cc2ncn(C)c21.O=C(O)C(F)(F)F.O=C(O)C(F)(F)F", "note": "(centres undefined)", "Percent Effect": -21.56}
{"smiles": "CC(Cn1cccn1)NCc1csc(-c2ncccn2)n1", "note": "(centres undefined)", "Percent Effect": -0.311}
{"smiles": "Cc1cc2c(=O)n3c(nc2s1)CCN(Cc1c[nH]cn1)CC3.Cl", "Percent Effect": -21.28}
{"smiles": "O=C(NCc1ccccn1)[C@@]12CCO[C@@H]1CCN(Cc1ccccn1)C2.O=C(O)C(F)(F)F.O=C(O)C(F)(F)F.O=C(O)C(F)(F)F", "Percent Effect": 19.83}
{"smiles": "CN(Cc1nc(COc2ccccc2)no1)CC1Cc2ccccc2O1", "note": "(centres undefined)", "Percent Effect": 29.18}
{"smiles": "CCN(CC)C(=O)Cn1ccc2cc(NC(=O)C3CC3)ccc21", "Percent Effect": 25.7}
{"smiles": "CC(C)c1cc(=O)[nH]c(-n2nc(C3CC3)cc2N)n1", "Percent Effect": 103}
{"smiles": "CCc1ncc(C(=O)N2CCCN(C3CCCC3)CC2)cn1", "Percent Effect": -5.155}
{"smiles": "CCc1c(C)nc2cc(C3CCN(Cc4ccncc4C)C3)nn2c1O", "note": "(centres undefined)", "Percent Effect": -4.904}
{"smiles": "O=C(CCC1CCCC1)N1CCC(c2cc3ncccc3c(O)n2)CC1", "Percent Effect": 59.08}
{"smiles": "Cn1cc(CN2CCCC23CCN(C(=O)c2cccs2)CC3)cn1.O=C(O)C(F)(F)F", "Percent Effect": -13.39}
{"smiles": "Cc1cc(C)n(CC2CCCN2Cc2nc(N)c3ccccc3n2)n1", "note": "(centres undefined)", "Percent Effect": 96.02}
{"smiles": "O=C(NCCCN1CCCC1=O)c1ccc(-n2ccc3ccccc32)s1", "Percent Effect": 22.37}
{"smiles": "Cc1cccc(CNC(Cc2ccsc2)c2nccs2)n1", "note": "(centres undefined)", "Percent Effect": 101.9}
{"smiles": "CC(=O)Nc1cc(C2CC2)nn1-c1nc(C)c(C)c(=O)[nH]1", "Percent Effect": 27.84}
{"smiles": "Cn1ncc2c1CN(Cc1ccccc1F)CC2COCC1CC1.O=C(O)C(F)(F)F.O=C(O)C(F)(F)F", "note": "(centres undefined)", "Percent Effect": 103.1}
{"smiles": "CC(C)CN1CCC2(CCCNC2)C1=O.Cl", "note": "(centres undefined)", "Percent Effect": -13.24}
{"smiles": "CCN1C[C@@H]2CN(C(=O)c3cccn3C)C[C@@H]2C1=O", "Percent Effect": 97.42}
{"smiles": "CN(CC(=O)N(C)C1CCCCC1)Cc1nc2c(cnn2C)c(=O)[nH]1", "Percent Effect": -5.559}
{"smiles": "Cc1ncsc1-c1nnc(C2CCCN2C(=O)CCn2cccn2)o1", "note": "(centres undefined)", "Percent Effect": 13.77}
{"smiles": "Cc1cccc2c1OCCC2NCc1c(C)nn(C)c1N(C)C", "note": "(centres undefined)", "Percent Effect": -4.09}
{"smiles": "CN(C)CCNC(=O)c1cc(-c2cnc(N3CCCC3)nc2)cn1C.O=C(O)C(F)(F)F", "Percent Effect": -14.58}
{"smiles": "CN1CCC(c2nc3ccc(-c4ccccc4)cn3n2)CC1.O=C(O)C(F)(F)F", "Percent Effect": -24.93}
{"smiles": "CNc1oc(-c2ccc(S(=O)(=O)N(C)C)o2)nc1C#N", "Percent Effect": -18.56}
{"smiles": "CCOCC(=O)Nc1ncn(Cc2cccc(Br)c2)n1", "Percent Effect": -16.14}
{"smiles": "CN(C)CCOCC1CN(Cc2cccc(F)c2)Cc2nccn2C1.O=C(O)C(F)(F)F.O=C(O)C(F)(F)F", "note": "(centres undefined)", "Percent Effect": -23.51}
{"smiles": "CCn1cc(NC(=O)CN2C(=O)CC(C)(C)c3ccccc32)cn1", "Percent Effect": 52.7}
{"smiles": "CCOC1COC2(CCN(Cc3ccc(C)cc3)CC2)C1.O=C(O)C(F)(F)F", "note": "(centres undefined)", "Percent Effect": -2.769}
{"smiles": "Cc1noc(NC(=O)c2ccc(Br)o2)n1", "Percent Effect": -6.271}
{"smiles": "O=C(N[C@H]1CN(Cc2ccsc2)[C@@H]2CCCO[C@H]12)C1CC1.O=C(O)C(F)(F)F", "Percent Effect": 2.811}
{"smiles": "CC(CNCc1ccc(F)cc1)Oc1ccccn1.Cl", "note": "(centres undefined)", "Percent Effect": 4.534}
{"smiles": "CC(C)C(=O)Nc1cc(C(C)(C)C)nn1-c1ccccn1", "Percent Effect": 4.241}
{"smiles": "Cc1sc2nc(CCN)nc(N3CCS(=O)(=O)CC3)c2c1C", "Percent Effect": 12.97}
{"smiles": "Cl.O=C(c1ccnc(C2CCNCC2)c1)N1CCCOCC1", "Percent Effect": -3.625}
{"smiles": "CSCCC1c2nc[nH]c2CCN1Cc1cc(Cl)ccc1O", "note": "(centres undefined)", "Percent Effect": 106.2}
{"smiles": "O=C(C1CC(F)(F)C1)N1C[C@@H]2CN(CC3CC3)CCO[C@@H]2C1.O=C(O)C(F)(F)F", "Percent Effect": -22.01}
{"smiles": "Cc1nc(NCc2cccc(F)c2)cc(C2CCNCC2)n1.Cl", "Percent Effect": -3.606}
{"smiles": "Cn1c2ncccc2c(=O)n1CC(=O)NCCC1=CCCCC1", "Percent Effect": -2.25}
{"smiles": "CC1CCN(c2ncc(-c3ccccc3F)c(-c3nccn3C)n2)CC1", "Percent Effect": 17.54}
{"smiles": "O=C(O)C(F)(F)F.c1ccc(CN2CCCn3nnc(CNc4ncccn4)c3C2)nc1", "Percent Effect": 11.56}
{"smiles": "Cc1cnn(CC2CCCCN2Cc2nc(N)c3ccccc3n2)c1", "note": "(centres undefined)", "Percent Effect": 92.62}
{"smiles": "CCN1Cc2cc(OC)ccc2N(CC(C)(C)O)CCC1=O", "Percent Effect": -11.62}
{"smiles": "Cc1csc([C@@H]2C[C@H]3CN(c4ncc(F)cn4)C[C@H]3O2)n1.O=C(O)C(F)(F)F", "Percent Effect": 25.07}
{"smiles": "CC(C)CN(Cc1nc2c(cnn2C)c(=O)[nH]1)C(C)C", "Percent Effect": 9.965}
{"smiles": "COc1ccc(C)nc1NC(=O)CCc1c(C)nn(C)c1C", "Percent Effect": -18.22}
{"smiles": "CC(=O)N1CCN(c2ccc3ccc(C(=O)NC4CCCC4)cn23)CC1", "Percent Effect": 69.47}
{"smiles": "OC1(CN2CCOC(CNc3cccnn3)C2)CCCCC1", "note": "(centres undefined)", "Percent Effect": 9.895}
{"smiles": "CC(C)n1cc(C(=O)NC2CCS(=O)(=O)C2)c2ccccc2c1=O", "note": "(centres undefined)", "Percent Effect": -0.4948}
{"smiles": "CC(=O)N1CCC[C@@H](NCc2cccc(F)c2)[C@@H]1c1ccc(C)s1.Cl", "Percent Effect": 4.639}
{"smiles": "Cn1cnc2c1CCN(Cc1csc(-c3ccccc3F)n1)C2", "Percent Effect": 47.56}
{"smiles": "Cc1cnn(CC2CCCN2CC(=O)Nc2cc(C(C)(C)C)no2)c1", "note": "(centres undefined)", "Percent Effect": 73.93}
{"smiles": "CC(Cn1cccn1)NCc1csc(-c2ccccc2)n1", "note": "(centres undefined)", "Percent Effect": 29.32}
{"smiles": "Cc1nc(C2CN(Cc3scnc3C)CCO2)cc(N(C)C)n1", "note": "(centres undefined)", "Percent Effect": -20.95}
{"smiles": "Cn1cccc1C(=O)NC[C@]12COC[C@H]1CN(Cc1nccs1)C2.O=C(O)C(F)(F)F", "Percent Effect": -42.54}
{"smiles": "O=C(O)C(F)(F)F.O=C(O)C(F)(F)F.c1cc(CN2CCO[C@H]3[C@H](OCC4CCCC4)CC[C@@H]32)ccn1", "Percent Effect": 3.983}
{"smiles": "CCCN(C(=O)c1ccncc1)c1nc2c(s1)CCc1c-2cnn1C", "Percent Effect": 61.93}
{"smiles": "Cc1cnn(CC(C)NCc2nc(-c3ccsc3)oc2C)c1", "note": "(centres undefined)", "Percent Effect": 59.87}
{"smiles": "CNC(=O)CN1CCOCC12CCN(Cc1ccncc1)CC2.O=C(O)C(F)(F)F.O=C(O)C(F)(F)F", "Percent Effect": -37.23}
{"smiles": "O=S(=O)(c1ccccc1)N1C(CN2CCOCC2)[C@]2(O)CC[C@H]1CC2", "note": "(some centres undefined)", "Percent Effect": -28.69}
{"smiles": "c1ccc(CCN2CCCC2c2ccnc(Nc3cnccn3)n2)cc1", "note": "(centres undefined)", "Percent Effect": 57.03}
{"smiles": "COc1ccccc1CN1CC(O)CN(S(=O)(=O)C(C)C)CC1=O", "note": "(centres undefined)", "Percent Effect": 61.24}
{"smiles": "Clc1ccccc1C1(c2ccnc(C3CC3)n2)CCNCC1", "Percent Effect": -18.26}
{"smiles": "Cc1nc(C(=O)N[C@H]2COC[C@@H]2N2CCCCC2)cs1", "Percent Effect": -0.7621}
{"smiles": "CC(=O)N1CC[C@H]2OCC[C@@]2(C(=O)NCc2cnc(C)cn2)C1", "Percent Effect": 51.19}
{"smiles": "CCCN(C(=O)c1cnccn1)c1nc2c(s1)CCc1c-2cnn1C", "Percent Effect": -8.207}
{"smiles": "COCCN1CCN(CCS(C)(=O)=O)CC1C", "note": "(centres undefined)", "Percent Effect": -13.47}
{"smiles": "CC(C)CN1C[C@H](COCc2ccccc2)Oc2ncccc2C1=O", "Percent Effect": 61.32}
{"smiles": "Cn1c(CCC(=O)N2CCCC3(CC2)CNC(=O)O3)nc2cccnc21", "note": "(centres undefined)", "Percent Effect": -15.92}
{"smiles": "O=C(O)C(F)(F)F.O=C(O)C(F)(F)F.c1cncc(OCC2CN(Cc3ccsc3)Cc3nccn3C2)c1", "note": "(centres undefined)", "Percent Effect": -18.26}
{"smiles": "O=C(O)C(F)(F)F.O=S(=O)(c1cccs1)N1CC[C@H](O)[C@@H]1Cc1ccncc1", "Percent Effect": -2.198}
